Several values for one entry are separate records, joined by “and”; a condition that tells them apart may be missing. Equal values may be shown once. Compounds without any hit were thinned out: in the full panel of roughly 83,000, 20% have a hit.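 Note: values are percent growth. 100 is the growth of untreated cells, values between 100 and 0 indicate rising inhibition; between -100 and 0 indicates cell death.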 A number with no mark means an inactive call. Activity calls are given as the source filed them. The calls were made as follows: active = growth percent below 10; inactive = the rest.
Legend:
Assay in all cases: NCI-60 one-dose screen, 48 h (100 = growth as untreated, 0 = no growth, -100 = all killed)
Conditions in all cases: 10 µM unless noted
NCI-H23 lung = tested on: NCI-H23 lung
NCI-H226 lung = tested on: NCI-H226 lung
NCI-H322M lung = tested on: NCI-H322M lung
HOP-62 NSCLC = tested on: HOP-62 NSCLC
NCI-H460 lung = tested on: NCI-H460 lung
HOP-92 NSCLC = tested on: HOP-92 NSCLC
NCI-H522 lung = tested on: NCI-H522 lung
A549/ATCC NSCLC = tested on: A549/ATCC NSCLC
786-0 renal = tested on: 786-0 renal
COLO 205 colon = tested on: COLO 205 colon
DU-145 prostate = tested on: DU-145 prostate
K-562 leukemia = tested on: K-562 leukemia
MALME-3M melanoma = tested on: MALME-3M melanoma
MDA-MB-231 breast = tested on: MDA-MB-231 breast
RXF 393 renal = tested on: RXF 393 renal
SF-268 CNS = tested on: SF-268 CNS
SF-295 CNS = tested on: SF-295 CNS
SF-539 CNS = tested on: SF-539 CNS
UACC-257 melanoma = tested on: UACC-257 melanoma
M14 melanoma = tested on: M14 melanoma

Compound	growth (NCI-H23 lung)	growth (NCI-H226 lung)	growth (NCI-H322M lung)	growth (HOP-62 NSCLC)	growth (NCI-H460 lung)	growth (HOP-92 NSCLC)	growth (NCI-H522 lung)	growth (A549/ATCC NSCLC)	growth (786-0 renal)	growth (COLO 205 colon)	growth (DU-145 prostate)	growth (K-562 leukemia)	growth (MALME-3M melanoma)	growth (MDA-MB-231 breast)	growth (RXF 393 renal)	growth (SF-268 CNS)	growth (SF-295 CNS)	growth (SF-539 CNS)	growth (UACC-257 melanoma)	growth (M14 melanoma)
Cc1ccc(S(=O)(=O)Nc2cc(Sc3ccccc3)c(O)c3ccccc23)cc1	58%	96%	102%	112%	105%	18.2%	81%	90.3%	104%	108%	84.3%	41.1%	77.7%	-1.57% (active)	105%	65.8%	96.8%	92.9%	62.8%	107%
COC(=O)c1nc(-c2ccc(C)cc2)oc1S(=O)(=O)c1ccc(Cl)cc1	91.3%	96%	99.6%	97.4%	109%	95.1%	59.6%	100%	86.1%	70.5%	113%	9.37% (active)	31%	87%	120%	97.1%	108%	96.6%	100%	79.7%
O=C(O)c1ccccc1Cc1ccc(F)c2ccccc12	97.5% and 105%	107%	109% and 112%	94.3% and 109%	109% and 99.2%	74.6%	94.5% and 89.9%	101% and 95.3%	125% and 110%	101% and 121%	90.6% and 116%	103% and 98.4%	102% and 117%	115% and 106%	107% and 95.9%	102% and 103%	71.1% and 103%	117% and 107%	107% and 98.8%	129% and 102%
Cc1nc2cccc(NCCCCC(=O)NO)c2c(=O)n1-c1ccccc1	69.3%	83.9%	66.1%	50.3%	76.5%	43.3%	43.5%	78.8%	69.7%	62.4%	58.1%	40.9%	23.4%	77.1%	49.2%	74.6%	82.9%	49.9%	42.7%	50.4%
CCN(CC)CCOc1ccccc1C	111%	116%	115%	93.8%	109%	94.6%	92.6%	98.6%	98.8%	111%	113%	97.5%	105%	103%	160%	120%	101%	93.7%	106%	98.8%
COc1ccccc1/C=C1\COc2ccc(O)cc2C1=O	101%	102%	104%	101%	93.3%	103%	24.6%	84.6%	97.2%	87.6%	96.4%	6.88% (active)	79.9%	121%	92.1%	83.9%	104%	92.5%	95.2%	77.8%
c1cc(NCCCCN2CCOCC2)c2ccc3c(ccc4c(NCCN5CCOCC5)ccnc43)c2n1	70.7%	79.6%	72.9%	81.5%	40.8%	56.8%	82.5%	75.9%	79.5%	90.5%	80.8%	66.5%	99.9%	71%	72.5%	101%	97.9%	82.3%	116%	92.7%
O=C1CCc2c(sc3[nH]c(=S)n(Cc4ccc(Cl)cc4)c(=O)c23)C1	-12.9% (active)	-8.6% (active)	11.4%	-11.5% (active)	5.05% (active)	-44.2% (active)	-18.6% (active)	5.35% (active)	21%	-67.5% (active)	23.7%	11%	1.17% (active)	-24.7% (active)	5.18% (active)	18.7%	-6.67% (active)	-57.4% (active)	-14.9% (active)	12.4%
COC(=O)c1c2c(c(C)[n+]([O-])c1C)C(=O)C(NCCN1CCOCC1)=CC2=O	59.7%	103%	72.5%	101%	55.4%	146%	87.5%	91.3%	89.9%	6.73% (active)	84.3%	75.6%	-13.2% (active)	70.8%	96.3%	79.3%	82.7%	89.5%	48.4%	62.9%
O=C(CCN1CCOCC1)Nc1cccc(-n2cc(-c3ccncc3)c(-c3ccc(Cl)c(O)c3)n2)c1	51.7%	71%	60.4%	28%	17.8%	23.7%	5.83% (active)	35.8%	11.7%	0.424% (active)	13%	20.2%	66.3%	55.4%	22.2%	37%	6.52% (active)	-19.7% (active)	66.2%	5.06% (active)
O=C(NCc1cccnc1)/C(=C\c1ccc(Br)cc1)S(=O)(=O)c1ccccc1	-43.7% (active)	7.52% (active)	1.87% (active)	-34.1% (active)	-30.5% (active)	-2.35% (active)	-71.2% (active)	-3.53% (active)	-67.7% (active)	-84.2% (active)	-86.8% (active)	29.7%	-20.5% (active)	-65.7% (active)	-88% (active)	-30.9% (active)	13.9%	-59% (active)	-20.5% (active)	-41.1% (active)
O=C(CCCCCCCCC(=O)N/N=C\c1ccccc1O)N/N=C\c1ccccc1O	39.9%	-5.86% (active)	19.5%	0.588% (active)	-11.3% (active)	41.9%	34.3%	17.1%	3.41% (active)	43.1%	26.7%	16.4%	15.1%	38.1%	31.1%	14.6%	36%	16.7%	20.2%	-9% (active)
ON=C1CCCCCCCC1	99.6% and 98%	105%	96.4%	104%	114% and 110%	105% and 102%	94.1% and 92.8%	103% and 110%	116% and 95.6%	102% and 112%	107% and 103%	88.5% and 108%	100% and 98.6%	107% and 123%	112%	99.8% and 96.9%	105% and 103%	92.1% and 102%	104% and 107%	102% and 101%

Reference: PubChem BioAssay (NCI)
